A selection: hits, their analogues and other compounds. The true share with any hit is near 18%.
TDP1 inh – inhibitors of human tyrosyl-DNA phosphodiesterase TDP1; Q9NUW8; Potency, µM (doses to about 130 µM), without a hit: top-dose activity change, negative = inhibition, most hits filed as inhibitors; recombinant TDP1, AlphaScreen DNA substrate cleavage; 350,000 tested, 0.28% active; note: potency is the fitted concentration of half-maximal effect; % is set by controls: 0 for no effect and ±100 for the full control effect; nearly all actives have a fitted effect of over 40% in size
Target sequence (Q9NUW8 whole entry, looked up): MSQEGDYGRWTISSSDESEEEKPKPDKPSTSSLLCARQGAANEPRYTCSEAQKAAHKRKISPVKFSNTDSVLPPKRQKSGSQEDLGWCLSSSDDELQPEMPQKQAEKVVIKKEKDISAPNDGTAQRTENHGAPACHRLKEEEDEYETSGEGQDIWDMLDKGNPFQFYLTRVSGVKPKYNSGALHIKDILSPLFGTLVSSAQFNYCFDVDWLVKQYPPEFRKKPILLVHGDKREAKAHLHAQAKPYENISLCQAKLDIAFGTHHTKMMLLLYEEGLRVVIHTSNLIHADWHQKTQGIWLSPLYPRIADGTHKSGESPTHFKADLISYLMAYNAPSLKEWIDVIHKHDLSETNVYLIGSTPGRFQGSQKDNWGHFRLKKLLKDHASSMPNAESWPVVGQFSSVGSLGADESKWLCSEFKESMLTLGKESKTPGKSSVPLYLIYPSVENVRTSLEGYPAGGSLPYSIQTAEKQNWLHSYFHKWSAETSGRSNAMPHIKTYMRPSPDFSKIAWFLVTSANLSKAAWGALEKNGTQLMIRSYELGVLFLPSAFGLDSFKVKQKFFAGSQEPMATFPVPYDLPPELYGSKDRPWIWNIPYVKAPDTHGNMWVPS
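Steps: enzyme plus compound, 15 min RT; add biotin/phosphotyrosine-FITC oligonucleotide (15 nM final), react 5 min; add donor/acceptor beads (10 ug/ml final), 10 min; read AlphaScreen. Tdp1 at 1 nM final.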
TDP1 cell noCPT – qHTS for Inhibitors of human tyrosyl-DNA phosphodiesterase 1 (TDP1): qHTS in cells in absence of CPT; DT40 Tdp1-/- hTDP1 cells, no CPT, ATP luminescence, 48 h; Potency, µM (series often up to 46.2 µM), for inactives: at the highest dose activity change, negative = growth inhibition, actives largely listed as inhibitors; 420,000 tested, 15% active; note: potency is the fitted concentration of half-maximal effect; % is set by controls: 0 for no effect and ±100 for the full control effect; nearly all actives have a fitted effect of over 55% in size
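Seeded 400 DT40-hTDP1 cells/well (vehicle DMSO, no 20 nM CPT); pinned compounds; ≥48 hr at 37 °C; CellTiter-Glo luminescence as viability measure.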
HepG2 tox – HepG2 cytotoxicity, counter-screen for TGF-b inhibitors; AID 588856; 410,000 tested, 0.76% active; HepG2 CAGA-GFP viability, ATP luminescence, 18 h; Potency, µM (top dose mostly 46.1 µM), for inactives: top-dose activity change, negative = cytotoxicity, hits mostly cytotoxic; note: potency is the fitted concentration of half-maximal effect
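HepG2 CAGA-GFP cells (1000/well, DMEM with 1% FBS) received compound, then TGF-beta at 500 pg/mL final, and were incubated 18 hours at 37 degrees C. Viability was read by CellTiter-Glo luminescence. Media-only wells were set as complete cell-killing and DMSO as no toxicity.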
IL1B secr inh – blocks inflammasome-driven IL-1 beta release; THP-1 LPS/ATP IL-1B secretion, AlphaLISA, 16 h; hits give low values; activity change, % at 57.5 µM; 360,000 tested, 4.7% active; AID 743279; in the data active = activity change below about -50%; inconclusive = mostly about -30% to -49%; note: % is set by controls: 0 for no effect and ±100 for the full control effect
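Secreted IL-1B measured by AlphaLISA bead assay after 16 h compound exposure of THP-1 cells; compounds (final up to 57.5 uM) added 1 h before LPS (250 ng/mL) and ATP (1.25 mM) stimulation; lower signal means less secretion.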
TGFb SMAD3 inh – blocks TGF-b signaling. HepG2 CAGA-GFP TGF-b/SMAD3 reporter, GFP fluorescence, 18 h; TGF-beta stimulated, 500 pg/mL final. Potency, µM (doses to about 46.1 µM), inactives show at the top dose activity, negative = inhibition, usual class: inhibitors. 410,000 tested, 1.2% active. AID 588855; note: potency is the fitted concentration of half-maximal effect; % is set by controls: 0 for no effect and ±100 for the full control effect; nearly all actives have a fitted effect of over 65% in size
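Smad-responsive CAGA-GFP expression was quantified in HEPG2 cells exposed to compounds and 500 pg/mL final TGF-beta for 18 h at 37 degrees C; unstimulated wells defined full inhibition.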
DT40 TDP1 CPT – DT40-hTDP1 cell growth loss with CPT | 420,000 tested, 12% active | chicken DT40 Tdp1-/-;hTDP1 cells + 20 nM CPT, ATP luminescence, 48 h | AID 686979 | Potency, µM (top dose mostly 46.2 µM), for inactives: at the top dose activity change, negative = growth inhibition, actives largely listed as inhibitors; note: potency is the fitted concentration of half-maximal effect; % is set by controls: 0 for no effect and ±100 for the full control effect; nearly all actives have a fitted effect of over 55% in size
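Chicken DT40 Tdp1-/- cells stably complemented with human TDP1 were seeded at 400 cells/well in medium containing 20 nM camptothecin, exposed to pin-transferred compounds, and grown at 37 °C for at least 48 hr. Viability was read as ATP luminescence.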
* = called active by the depositor; ? = inconclusive; . = not tested or not shown; [ ] = remark or other dose. Unless noted, calls come from the whole dose curve; as a rule, active = well fitted curve in the direction sought with a large enough effect; inconclusive = small, poorly fitted or top-dose-only effect, or another doubt; inactive = no such curve, though single readings can be large; an effect the other way counts as inactive or inconclusive.

SMILES	TDP1 inh	TDP1 cell noCPT	HepG2 tox	IL1B secr inh	TGFb SMAD3 inh	DT40 TDP1 CPT
COc1ccc(OC)c(C2=NS(=O)(=O)N(C)C(C(=O)Nc3ccc(C(C)=O)cc3)=C2)c1	4.8%	14.6µM*	-18.5%	?	?	18.4µM*
CCC(C)n1c(=N)c(C(=O)NCc2ccco2)cc2c(=O)n3cc(C)ccc3nc21 (stereo not drawn)	.	?	-31.6%	.	5.6%	?
COc1ccccc1N(CC(=O)Nc1ccc(S(=O)(=O)N2CCCCC2)cc1)S(C)(=O)=O	5.2%	18.4µM*	-10.6%	-3.2	-7.3%	?
CCC1(c2ccc(F)cc2)NC(=O)N(CC(=O)N2CC(=O)Nc3ccccc32)C1=O (stereo not drawn)	5.9%	5.4%	9.7%	-0.5	-4.1%	2.9%
N#Cc1ccccc1OCC(=O)NCC(c1ccc(F)cc1)N1CCOCC1 (stereo not drawn)	-0.2%[56.1 µM]	-15.1%	0.8%	9.8	-8.0%	9.3%
CCn1ccnc1CN(C)C(=O)c1cc(COc2ccc(OC)c3ccccc23)on1	0.6%	?	-44.8%	-15.8	0.0%	14.6µM*
Cc1cc(NC(=O)NC(=O)c2ccccc2NC(=O)CN(C)C)ccc1Oc1ncc(Br)cn1	.	4.11µM*	2.9%	59.8	?	3.66µM*
O=C(Cc1ccccc1[N+](=O)[O-])NCCCc1ccccc1	.	?	9.9%	0.7	7.9%	16.4µM*
CCCSCCCNC(=O)Cn1c(-c2cccs2)cc2ccccc21	6.2%	?	-28.3%	.	?	?
CCc1noc(-c2ccc(N(C)Cc3ccc(OC)cc3)c([N+](=O)[O-])c2)n1	14.3%	5.8µM*	-28.1%	.	?	6.51µM*
Cc1ccc(C(=O)Nc2nc3ccccc3n3nnnc23)cc1	3.8%	-11.1%	-20.4%	7.0	5.4%	-17.4%
CCCS(=O)(=O)c1c(S(=O)(=O)CCC)c2ccc(C(C)=O)cn2c1C(=O)OC	2.5%	-7.3%	-4.1%	-135.6*	-14.4%	?
CCOC(=O)c1cccc(NC(=O)CSc2nc3ccccc3c(=O)n2CCOC)c1	-1.0%	20.6µM*	1.6%	-3.3	4.6%	?
COc1ccc(C(=O)NCCC2=CCCCC2)cc1S(=O)(=O)N1CCOCC1	.	-2.2%	-5.6%	22.6	?	-0.2%
CCc1ccccc1Nc1nc2ccccc2n1CC	-2.7%	?	1.9%	4.6	-4.4%	-11.0%
COc1ccc(CNC2CCCc3ccccc32)cc1OC (stereo not drawn)	-5.5%	18.4µM*	-0.8%	-8.1	6.1%	?
O=C(NC(=S)N1CCOCC1)c1ccc([N+](=O)[O-])cc1	2.6%	-12.6%	0.3%	27.3	0.0%	0.6%
Cc1cccnc1NC(=O)C(C)N1C(=O)c2ccccc2C1=O (stereo not drawn)	3.9%	-8.2%	-26.3%	-7.6	2.6%	8.3%
Cc1ccc(-c2nc(-c3ccncc3)no2)cc1Cl	.	-3.6%	7.1%	8.9	4.5%	6.7%
C#Cc1nc(Nc2cccc(Cl)c2)nc(NC2CCCC2)n1	-2.1%	.	.	.	.	.
CC(=O)c1cccc(OCC(=O)N2CCN(c3ccc(C(F)(F)F)cn3)CC2)c1	6.3%	14.6µM*	-7.6%	-2.2	-29.6%	?

Screening results as filed in PubChem.
